Records with an inconclusive call do not appear. Activity calls are given as the source filed them. How the source made its calls: active means hit-call score of the fitted dose curve at least 0.9, where 1 is the maximum; inconclusive means response in the unintended direction; inactive means score below 0.9.
Biological target: human Vitamin D Receptor (VDR), VDR (gene 7421) (UniProt P11473)
Test: ATG_VDR_TRANS: Attagene TRANS-FACTORIAL HepG2 Assay for human Vitamin D Receptor (VDR) (AID 2283022)
Procedure: ATG_TRANS is a cell-based, multiplexed-readout assay that uses HepG2, a human liver cell line, with measurements taken at 24 hours after chemical dosing in a 24-well plate.ATG_VDR_TRANS is one of 30 assay component(s) measured or calculated from the ATG_TRANS assay. It is designed to make measurements of mRNA induction, a form of inducible reporter, as detected with fluorescence intensity signals by Reverse transcription polymerase chain reaction (RT-PCR) and Capillary electrophoresis technology.Data from the assay component ATG_VDR_TRANS was analyzed into 1 assay endpoint. This assay endpoint, ATG_VDR_TRANS, was analyzed in the positive analysis fitting direction relative to DMSO as the negative control and baseline of activity. Using a type of inducible reporter, measures of mRNA for gain-of-signal activity can be used to understand the reporter gene at the transcription factor-level as they relate to the gene VDR. Furthermore, this assay endpoint can be referred to as a primary readout, because this assay has produced multiple assay endpoints where this one serves a reporter gene function. To generalize the intended target to other relatable targets, this assay endpoint is annotated to the nuclear receptor intended target family, where the subfamily is non-steroidal.
Human liver HepG2 cells are transiently transfected with multiple reporter transcription units (MRTUs) in 6-well plates using FuGene 6 reagent (Roche; 3 ml FuGene/1 mg DNA). The MRTU constructs are regulated by a cis-regulating element (promoter). […] A major difference between the CIS and TRANS system is that in CIS activities of endogenous TFs are measured, whereas the TRANS assay evaluates changes in activities of exogenous, chimeric NR-Gal4 proteins. […] At the end of 24 hour incubation, total RNA was isolated using TriZol reagent (Invitrogen). The isolated RNA is then reverse-transcribed using oligo(dT) primer and Mo-MLV reverse transcriptase (Invitrogen) with DNAse I (Ambion) treatment for 30 min. The one-tenth of the produced cDNA was amplified by PCR using Taq DNA polymerase (Invitrogen) and two reporter sequence-specific primers. The PCR products were fluorescently labeled by primer extension with 6-arboxyfluorescein (6-FAM) 5'-labeled reporter sequence-specific primer (2 min at 95 C, 20 s at 68 C and 10 min at 72 C) and these products were digested with 5U of HpaI (New England Biolabs) for 2h at 37 C. The fragments were purified using Qiaquick PCR columns (Qiagen), analyzed on an ABI 3130xL genetic analyzer (Applied Biosystems) with peak positions identified by using a set of X-rhodamine (ROX)-labeled MapMarker1000 molecular weight standards (BioVentures). The raw capillary electrophoresis data was processed using Attagraph software (Attagene).

Sequence of human Vitamin D Receptor (VDR), VDR (gene 7421) (P11473 whole entry, looked up): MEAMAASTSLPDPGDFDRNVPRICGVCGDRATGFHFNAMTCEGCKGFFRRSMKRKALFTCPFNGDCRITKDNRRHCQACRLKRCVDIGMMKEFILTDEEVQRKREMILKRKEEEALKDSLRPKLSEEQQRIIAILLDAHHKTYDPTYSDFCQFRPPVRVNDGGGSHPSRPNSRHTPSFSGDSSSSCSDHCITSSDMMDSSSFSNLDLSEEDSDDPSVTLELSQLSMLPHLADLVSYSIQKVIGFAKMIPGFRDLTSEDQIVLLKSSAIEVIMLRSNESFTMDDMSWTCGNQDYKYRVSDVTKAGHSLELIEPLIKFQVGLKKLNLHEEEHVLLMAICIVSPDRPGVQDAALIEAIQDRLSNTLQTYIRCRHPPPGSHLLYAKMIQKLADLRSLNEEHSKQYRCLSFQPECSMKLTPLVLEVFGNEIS

outcome, inactive:
CCCN[C@H]1CCc2nc(N)sc2C1
CCCCCCC1CCCC(=O)O1 (stereo not given)
c1cc(N(CC2CO2)CC2CO2)ccc1Cc1ccc(N(CC2CO2)CC2CO2)cc1 (stereo not given)
CC(C)(C)NC(=O)[C@@H]1CN(Cc2cccnc2)CCN1C[C@@H](O)C[C@@H](Cc1ccccc1)C(=O)N[C@H]1c2ccccc2C[C@H]1O
COc1cccc(OC)c1C(=O)O
CCCCCCCCCCCCCC
NC(=O)c1ccc(N)cc1
CCCCCCCCCCC1CO1 (stereo not given)
CCC(C)(CCC(C)C)C(=O)O (stereo not given)
CCOC(=O)CC(=O)OCC
CCCCNC(N)=O
CCCC(=O)OC
CCCCCCC1CCC(=O)O1 (stereo not given)
COC(=O)/C=C\C(=O)OC
c1ccc2c(c1)Oc1ccccc1S2
CC(C)CC(=O)CC(C)C
CNC[C@H](O)[C@@H](O)[C@H](O)[C@H](O)CO
Clc1ccc(Sc2cc(Cl)c(Cl)cc2Cl)cc1
O=C(OCc1ccccc1)c1ccccc1
CC(C)=CCOC(=O)c1ccccc1
COC(OC)C(C)c1ccccc1 (stereo not given)
C=C(C)C(=O)OCCCCCC
CCCC(=O)OC/C=C(\C)CCC=C(C)C
C/C=C(\C)C(=O)OCC/C=C\CC
CCO[Si](OCC)(OCC)c1ccccc1
CCCCOC(=O)COc1ccc(Cl)cc1Cl
O=C(O)c1nc(Cl)c(Cl)c(Cl)c1Cl
CCOc1ccc2c(c1)C(C)CC(C)(C)N2 (stereo not given)
C[Si](C)(C)O[Si](C)(C)O[Si](C)(C)C
CCCCCCOC(=O)CCCCCCCC(=O)OCCCCCC
Nc1ccc(S(=O)(=O)Nc2cnc3ccccc3n2)cc1
CCCCCC1CCCC(=O)O1 (stereo not given)
CC/C=C/CCO
OCCc1ccccn1
O=C(O)c1cc(Cl)cc(Cl)c1O
C=CN1CCCCCC1=O
O=[N+]([O-])c1ccccc1C(F)(F)F
CCCCCC[C@@H](O)C/C=C\CCCCCCCC(=O)O
CC(C)(Oc1ccc(Cl)cc1)C(=O)O
O=C1NC(=O)C2CC=CCC12 (stereo not given)

Source: PubChem BioAssay (EPA / NIEHS)
